The test system of assay [1] is Klebsiella pneumoniae. The settings on record: Concentration 32 ug.mL-1;; ASSAY_TEST Inhibition of Bacterial Growth; detection method Absorption (OD600); MEDIA CAMHB; plate type 384well; NBS; CORNING #3640; time 18 hr.
For assay [2], the system named is Candida albicans. The settings on record: Concentration 32 ug.mL-1; ASSAY_TEST Inhibition of Fungal Growth; detection method Absorption (OD530).
Assay [3] deals with Cryptococcus neoformans. The settings on record: Concentration 32 ug.mL-1; ASSAY_TEST Inhibition of Fungal Growth; detection method Resazurin; Absorption (OD600-OD570); plate type 384well; NBS; CORNING #3640.

Results with a measured potency or affinity are listed apart.

In the case of `C=Cc1ccc(CN(c2ccc(CC)cc2)S(=O)(=O)c2cccn3c(C)nnc23)cc1`, the Inhibition in assay [1] is reported as 2.48%; in assay [2], 4.32%; in assay [3] it was -7.66%.

`Cc1ccc(NC(=O)CSc2nc3ccccc3n3c(C)nnc23)cc1C`: the Inhibition in assay [1] is recorded as -6.18%; in assay [2], 44.31%; in assay [3], -14.42%.

For the compound `Cc1ccc(CNC(=O)CSc2nnc3c4cc(-c5ccc(F)cc5)nn4ccn23)cc1`, the values for the Inhibition in assay [1], in assay [2] and in assay [3] were 11.62%, 2.7% and -29.65%, respectively.

For `CCc1nnc2c(S(=O)(=O)N(Cc3ccc(F)cc3)c3ccc(Cl)cc3)cccn12`, the Inhibition in assay [1] is 7.23%; in assay [2] it was 3.47%; in assay [3] it was -6.36%.

With `COc1ccc(-c2cc3c4nn(CC(=O)Nc5ccc(OC)c(OC)c5)c(=O)n4ccn3n2)cc1`, the Inhibition is 11.9% in assay [1], -0.77% in assay [2] and -19.32% in assay [3].

As for `CCOc1ccccc1NC(=O)Cn1nc2c(Sc3ccc(C)cc3C)nccn2c1=O`, the Inhibition in assay [1] is reported as 5.52%; in assay [2], -0.73%; in assay [3] it was -9.54%.

Regarding `Cc1ccc(CN(c2ccc3c(c2)OCO3)S(=O)(=O)c2ccc3nnc(C)n3c2)cc1`, the Inhibition is 2.15% in assay [1], 2.45% in assay [2] and -2.21% in assay [3].

Take `O=C(Cn1nc2c(Sc3cccc(F)c3)nccn2c1=O)Nc1ccc(F)c(Cl)c1`: the figures for the Inhibition in assay [1], in assay [2] and in assay [3] were -2.81%, 9.34% and -8.73%, respectively.

As for `O=C(Cn1nc2nc(Nc3ccc(F)cc3)ccn2c1=O)Nc1ccc(F)cc1`, the values for the Inhibition in assay [1], in assay [2] and in assay [3] were 8.54%, 3.4% and -2.56%, respectively.

Turning to `C=Cc1ccc(CN(c2ccc(C(C)C)cc2)S(=O)(=O)c2cccn3c(C)nnc23)cc1`, the Inhibition was 4.48% in assay [1], 1.49% in assay [2] and -4.15% in assay [3].

As to `COc1cc(NC(=O)Cn2nc3c(SC4CCCCC4)nccn3c2=O)cc(OC)c1`, the Inhibition in assay [1] was 18.11%; in assay [2], 13.52%; in assay [3] it was -27.94%.

For `Cc1ccccc1-c1noc(Cn2nc3ccc(-c4ccccc4)nn3c2=O)n1`, the Inhibition in assay [1] is recorded as 4.12%; in assay [2], 31.81%; in assay [3], -15.26%.

For the compound `O=c1c2nnc(SCc3ccc(Cl)cc3)n2ccn1-c1ccc(F)c(F)c1`, the figures for the Inhibition in assay [1], in assay [2] and in assay [3] were 10.1%, 4.2% and -5.11%, respectively.

For `Cc1cc(C)cc(Nc2nc(C)cc3nn(CC(=O)Nc4cccc(Cl)c4)c(=O)n23)c1`, the Inhibition is 7.28% in assay [1], 4.92% in assay [2] and -8.23% in assay [3].

Regarding `Cc1ccc(-n2ccn3c(SCC(N)=O)nnc3c2=O)cc1C`, the Inhibition in assay [1] is 20.66%; in assay [2] it was 1.07%; in assay [3], -10.4%.

For the compound `Cc1cc(C)cc(N(Cc2cccc(F)c2)S(=O)(=O)c2cccn3c(C)nnc23)c1`, the values for the Inhibition in assay [1], in assay [2] and in assay [3] were 2.61%, 2.81% and -7.1%, respectively.

For the compound `O=C(CSc1nnc2c(=O)n(-c3cccc(F)c3)ccn12)Nc1ccc(Br)cc1F`, the Inhibition is listed as 15.26% in assay [1], 5.02% in assay [2] and -13.45% in assay [3].

For `O=C(CSc1nnc2c(=O)n(-c3ccc(Br)cc3)ccn12)Nc1cc(F)ccc1F`, the results for the Inhibition in assay [1], in assay [2] and in assay [3] were 10.57%, 7.34% and -16.33%, respectively.

As to `CCOc1ccc(-n2ccn3c(SCC(=O)Nc4ccc5c(c4)OCCO5)nnc3c2=O)cc1`, the Inhibition was 3.14% in assay [1], 6.39% in assay [2] and -10.75% in assay [3].

As to `COc1cccc(NC(=O)Cn2nc3c4cc(-c5ccc(Cl)cc5)nn4ccn3c2=O)c1`, the results for the Inhibition in assay [1], in assay [2] and in assay [3] were 8.34%, 4.47% and -4.67%, respectively.

`Cc1ccc(N(Cc2ccccc2)S(=O)(=O)c2ccc3nncn3c2)cc1F`: the Inhibition in assay [1] is 4.64%; in assay [2], 0.48%; in assay [3], -7.94%.

As for `CCC(C)NC(=O)Cn1nc2ccc(SCc3ccc(Cl)cc3)nn2c1=O` (configuration not stated), the Inhibition in assay [1] is reported as 12.21%; in assay [2], 3.51%; in assay [3], -20.85%.

Turning to `COc1ccc(-c2cc3c4nn(CC(=O)Nc5cc(C)ccc5OC)c(=O)n4ccn3n2)cc1`, the Inhibition in assay [1] is 8.5%; in assay [2], 13.11%; in assay [3], -15.79%.

On to `O=C(Cn1nc2ccc(SCc3ccc(Cl)cc3)nn2c1=O)Nc1ccc2c(c1)OCO2`, for which the Inhibition in assay [1] is on record as 15.3%; in assay [2] it was 22.84%; in assay [3] it was -22.42%.

In the case of `CC(C)CCn1c(=O)c2sccc2n2c(=O)n(CCOc3ccccc3)nc12`, the Inhibition in assay [1] is reported as 15.26%; in assay [2] it was 12.41%; in assay [3], -11.28%.

`CCCCc1ccc(NC(=O)Cn2nc3c(Sc4ccccc4)nccn3c2=O)cc1`: the values for the Inhibition in assay [1], in assay [2] and in assay [3] were 5.15%, 28.09% and -10.74%, respectively.

Consider `O=C(CSc1nnc2c(=O)n(-c3ccc(Br)cc3)ccn12)Nc1cccc(F)c1`, for which the Inhibition in assay [1] is on record as 8.72%; in assay [2], 6.18%; in assay [3], -18.67%.

Turning to `CCOc1ccc(N(Cc2ccccc2)S(=O)(=O)c2ccc3nncn3c2)cc1`, the Inhibition is recorded as 6.93% in assay [1], 2.75% in assay [2] and -0.95% in assay [3].

As for `CCc1nnc2c(S(=O)(=O)N(Cc3cccc(F)c3)c3ccc(F)cc3)cccn12`, the Inhibition is -0.41% in assay [1], 1.06% in assay [2] and -2.23% in assay [3].

A word on the Inhibition: it is the relative decrease from the control value, in per cent.

The record behind these values is ChEMBL document CHEMBL4513146, “CO-ADD screening of Karazin Kharkiv National University (Ukraine) compounds”.
